# MITF inh – inhibitors of human MITF. hit rate 0.91% among 650,000. AID 1259374. inhibition, % at 2.6 µM. AlphaScreen MITF homodimerization, bead proximity signal; in the data active = inhibition above about 50%;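 also: 0% = vehicle wells with protein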
# GPR151 ag – activates the human receptor GPR151; Q8TDV0; PathHunter beta-arrestin GPR151 cells, luminescence; activation, % at 11.2 µM; hit rate 1% among 650,000; in the data active = activation above about 4.9%;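 also: 0% = median of compound wells and 100% = cells with positive control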
# FBW7 act – human FBW7 E3 ligase activation, primary screen; AID 1259310; hit rate 0.13% among 650,000; normalized activity (activation), % at 26.1 µM; AlphaScreen FBW7–phospho-cyclin E peptide binding, activator screen; Q969H0; in the data active = normalized activity above about 1.9%;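 also: purified mutant Fbw7 with reduced substrate affinity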
# Target sequence (Q969H0 whole entry, looked up): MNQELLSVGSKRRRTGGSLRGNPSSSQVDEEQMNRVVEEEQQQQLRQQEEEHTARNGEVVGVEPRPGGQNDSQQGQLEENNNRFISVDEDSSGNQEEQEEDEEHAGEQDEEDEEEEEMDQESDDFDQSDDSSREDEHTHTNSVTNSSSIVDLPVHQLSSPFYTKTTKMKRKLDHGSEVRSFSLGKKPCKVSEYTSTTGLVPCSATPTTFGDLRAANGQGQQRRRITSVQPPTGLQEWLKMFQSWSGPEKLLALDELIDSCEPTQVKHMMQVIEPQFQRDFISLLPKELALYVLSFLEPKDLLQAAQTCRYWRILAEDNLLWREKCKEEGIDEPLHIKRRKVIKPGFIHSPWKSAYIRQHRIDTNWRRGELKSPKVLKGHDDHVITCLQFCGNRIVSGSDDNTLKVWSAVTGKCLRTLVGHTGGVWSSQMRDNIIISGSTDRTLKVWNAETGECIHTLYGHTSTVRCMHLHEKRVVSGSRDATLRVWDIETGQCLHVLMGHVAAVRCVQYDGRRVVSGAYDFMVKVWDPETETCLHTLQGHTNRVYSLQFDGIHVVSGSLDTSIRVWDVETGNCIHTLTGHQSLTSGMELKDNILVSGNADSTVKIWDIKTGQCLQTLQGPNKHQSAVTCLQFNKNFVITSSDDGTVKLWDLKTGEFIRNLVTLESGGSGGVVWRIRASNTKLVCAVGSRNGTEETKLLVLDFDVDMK
# TEAD-YAP inh – TEAD-YAP interaction inhibition; HEK-TIYL cells, TEAD-Gal4/YAP UAS-luciferase luminescence; hit rate 1.4% among 640,000; AID 1259422; inhibition, % at 9.12 µM; in the data active = inhibition above about 32%;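 also: 0% = median of test compound wells and 100% = reference inhibitor wells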
# GPR151 confirm – confirmation of human GPR151 activators. shares compounds with GPR151 ag. GPR151 PathHunter beta-arrestin cells, luminescence, 90 min; % of EA-reagent control over plate median. activation, % at 11.2 µM. 6,700 tested, under 10 active;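 active = mean percent activation across replicates above the confirmation screen cutoff of 4.91%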
# GPR119 counter – counter-screen for GPR151 activators: effect on human GPR119 | GPR119 PathHunter beta-arrestin cells, luminescence, 90 min; 0 = compound-well median, 100 = enzyme-acceptor control | activation, % at 11.2 µM | shares compounds with GPR151 ag | hit rate 0.3% among 6,700 | AID 1508611;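 active = mean percent activation in the counterscreen above 29.09%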;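 also: counterscreen on off-target GPR119 to flag nonselective hits from the GPR151 activator screen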
# The depositor's hits bear a star; / = no result shown; ! = not confirmed by another sample. Compounds with a hit are over-represented: about 3.4% of the library has one in this group of screens.
SMILES,MITF inh,GPR151 ag,FBW7 act,TEAD-YAP inh,GPR151 confirm,GPR119 counter
COc1ccccc1N=C1SC(CC(=O)Nc2cccc([N+](=O)[O-])c2)C(=O)N1C (stereo unspecified),-3,14*,0,-6,-1,-7
Cc1cc(OCCN(C)C)nc(NCc2ccccc2)n1,12,0,0,1,/,/
CCOC(=O)c1nnn(C(CC)C(=O)Nc2c(C)cccc2C)c1C(=O)OCC (stereo unspecified),5,0,0,7,/,/
Cc1ccc(OC(C)c2nc(-c3ccccc3)no2)cc1 (stereo unspecified),-7,0,0,-18,/,/
COc1cccc(C(Nc2cc(C)ccn2)c2ccc3cccnc3c2O)c1 (stereo unspecified),32,5.1*,0,80*,0,0
Cc1ccc2oc(-c3cccc(NC(=S)NC(=O)c4ccc(Cl)cc4)c3C)nc2c1,2,5.3*,0,-32,0,4
C=CCN1C(=O)CS/C1=N\NC(=O)c1ccccc1,2,18*,0,-1,1,4
CC(C)c1ccc(NC(=O)c2ccc(N)cc2)c(N)c1,-3,5.8*,0,-50,0,-11
CC(C)(C)n1nc(-c2ccccc2)c2c(N)ncnc21,/,5.2*,/,/,0,-1
CC(=O)N1CCc2cc(Br)cc(S(=O)(=O)NC3CCCc4ccccc43)c21 (stereo unspecified),13,5.1*,0,-11,0,11
Cc1nc(CCNC(=O)CC2C(=O)NCCN2Cc2cccc3ccccc23)sc1C (stereo unspecified),6,5.5*,0,-1,1,2
CCCSc1nnc(NC(=O)c2cccc(OC)c2)s1,17,-2,0,-4,/,/
CCOC(=O)c1c(NC(=O)c2cc3cc(Cl)ccc3oc2=O)sc(C(C)=O)c1C,1,8.1*,0,6,-1,-15
CNC(=O)C(=O)c1c(C)n(C)c2ccccc12,-1,0,0,6,/,/
COc1ccc(/C=C2\C=C(c3ccccc3)N(c3ccc(Cl)c([N+](=O)[O-])c3)C2=O)cc1Br,-5,1,0,-3,/,/
O=C(NCc1nnc2n1CCN(C/C(Cl)=C/c1ccccc1)CC2)c1cccc(F)c1,-4,9.2*,0,2,1,14
COC(=O)c1c(N)sc(C(=O)Nc2ccccc2OC)c1C,10,-1,1,-36,/,/
COc1cc(OC)c(C(=O)OC(C)C(=O)NC(N)=O)cc1OC (stereo unspecified),6,13*,0,-4,1,3
CCC(C)Nc1c(-c2ccc(C)cc2)c(=O)c1=O (stereo unspecified),13,-2,0,24,/,/
O=C(/C=C/c1c(F)cccc1Cl)Nc1cccc([N+](=O)[O-])c1,16,-1,0,-35,/,/
O=C(c1ccccc1F)N1CCN(Cc2ccc(Br)cc2)CC1,50,-1,0,19,/,/
Cc1ccc(S(=O)(=O)N2CCc3ccccc32)cc1C(N)=O,10,1,0,3,/,/
Cc1nnc(SCCCn2c(N3CCOCC3)nc3c2c(=O)[nH]c(=O)n3C)s1,-8,6.9*,0,-17,0,1
Cc1ccc(NC(=O)c2cnccn2)c(Br)c1,6,6.4*,0,-38,-1,-12
CCOc1ccc(C2C(C(=O)OCCSCC)=C(C)NC3=C2C(=O)CC(c2ccc(Cl)cc2)C3)cc1OC (stereo unspecified),-16,0,1,1,/,/
SMILES,MITF inh,GPR151 ag,FBW7 act,TEAD-YAP inh,GPR151 confirm,GPR119 counter
COc1cc(C2Nc3ccccc3-c3nnc(SC)nc3O2)cc(OC)c1OC (stereo unspecified),0,0,0,10,/,/
Cc1nc2ncccn2c1-c1csc(Nc2ccccc2)n1,8,0,0,-4,/,/
CC1CCCC(NC(=O)c2ccc(N3CCC(Cc4ccccc4)CC3)c([N+](=O)[O-])c2)C1C (stereo unspecified),5,-1,0,-4,/,/
Cc1cc(I)ccc1NC(=O)Cc1ccccc1,-2,6.1*,0,4,0,-1
COc1ccc(C(=O)Nc2ccc3c(c2)C(=O)N(C2CCCCC2)C3=O)cc1,0,5.5*,0,-1,0,28
CN1CCc2c1nc1ccccc1c2NC(=O)C12CC3CC(CC(C3)C1)C2,12,1,0,2,/,/
O=C(NCCO)/C(=C\c1cccc([N+](=O)[O-])c1)NC(=O)c1ccccc1,17,12*,0,3,-1,-10
CCOc1cc(/C=C(\C#N)C(=O)c2ccccc2)ccc1OCCn1c([N+](=O)[O-])cnc1C,5,8.9*,0,-8,-1,0
CNC(=O)Cn1cccc1C(=O)c1ccccc1C,5,0,0,12,/,/
CC(=O)c1c(O)c(C(C)=O)c2oc(=O)cc(C)c2c1O,10,1,0,2,/,/
CC(=O)c1ccc(NC(=S)Nc2cc([N+](=O)[O-])ccc2C)cc1,12,6.3*,0,-2,-1,-8
O=S(=O)(Nc1cccc(N2CCC(NCCn3ccnc3)CC2)c1)c1ccc(F)cc1,-2,0,0,6,/,/
CNC(=O)C1CN(Cc2ccc3c(c2)OCO3)CCN1C(=O)c1ccc(F)c(F)c1 (stereo unspecified),3,7.2*,0,-2,0,-9
OCCCn1c(-c2ccc(F)cc2)csc1=Nc1ccc(F)cc1,11,0,0,-19,/,/
NC(Cc1cc(I)c(Oc2ccc(O)c(I)c2)c(I)c1)C(=O)O (stereo unspecified),2,6.4*,0,10,0,1
COC(=O)c1c(NC(=O)c2ccc(C)cc2)sc2c1CCCC2,1,6.5*,0,4,0,14
Cc1ccc(NC2OC(CO)C(O)C(O)C2O)cc1C (stereo unspecified),1,1,0,12,/,/
Cc1cc(C(=O)N/N=C/c2ccc(C(C)(C)C)cc2)c(C)o1,-4,-1,0,-33,/,/
COc1cc(OC)cc(C(=O)NNC(=S)NCc2ccco2)c1,6,7.2*,0,-2,-1,-13
Cc1ccc(NC(=O)Cn2nnc(-c3ccccc3NC(=O)c3cccc(C)c3)n2)cc1,-4,5.0*,0,10,1,-3
CCOc1nc2cccc(C(=O)OC(C)OC(=O)OC3CCCCC3)c2n1Cc1ccc(-c2ccccc2-c2nn[nH]n2)cc1 (stereo unspecified),9,2,0,-25,/,/
COc1cc(NC(=O)c2ccccc2Cl)ccc1NC(=O)C(C)C,17,10*,0,-16,0,-5
O=C(CN(c1cccc(Cl)c1)S(=O)(=O)c1ccc(Cl)cc1)N1CCOCC1,-3,9.1*,0,2,0,-7
COc1ccc(-c2cc(C(F)(F)F)n3nc(C(=O)N4CCN(c5ccccc5Cl)CC4)cc3n2)cc1,-3,6.1*,0,1,0,-6
COc1ccc(/C=N\NC(=O)c2ccc([N+](=O)[O-])cc2)cc1Cl,18,6.5*,0,9,1,2
CCOC(=O)c1sc(-c2ccccc2)cc1NC(=S)NC(=O)CN1C(=O)CCC1=O,6,7.7*,0,-3,1,7

# Source: PubChem BioAssay (The Scripps Research Institute Molecular Screening Center)
